Source: PubChem BioAssay (several laboratories)
HSF1 inh = HSF1 inhibition. hit rate 0.77% among 300,000. NIH3T3-HGL HSE-luciferase, MG132-induced, luminescence 8 h; active compounds read low. AID 2098. activity change, negative = inhibition, % at 7.5 µM (by protocol);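 active means more than half of replicate wells show activity change below -50%, luminescence cut by over half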;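 further: luciferase reports HSF-1 transcriptional activity via heat shock element; 0% = median of DMSO wells and -100% = zero luminescence signal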
AHR activator = activators of human aryl hydrocarbon receptor; hit rate 2.5% among 320,000; AHR-responsive luciferase reporter cells, luminescence; activation, % at 5 µM; P35869; AID 2796; in the data active means activation above about 47%;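 further: 0% = vehicle wells and 100% = reference agonist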
GAA850 FXN act = increases GAA850 frataxin promoter reporter activity; HEK293 lucGAA850 FXN promoter luciferase reporter, 24 h; percent of 10 µM SAHA response; activation, % at 6 µM; hit rate 0.56% among 360,000; AID 540364;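 active means activation above the average of all compounds screened plus 3 SD, cutoff fixed separately per campaign, cut at about 7.5% in these data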;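 further: 0% = DMSO wells and 100% = 10 µM SAHA wells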
HSF-1 act = increases HSF-1 driven luciferase reporter signal; NIH3T3-HGL HSF-1 luciferase reporter, MG132, 8 h; 100% = twice DMSO control signal; activation, % at 9 µM; hit rate 1.7% among 300,000; AID 504408;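 active means mean replicate activation of at least 50% with a set share of replicates each reaching 50%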;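 further: 0% = median of the neutral control wells and 100% = twice that signal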
An asterisk follows results filed as active; ? = inconclusive; . = no result given. Compounds with a hit are over-represented: about 4.6% of the library has one in this group of screens.

SMILES	HSF1 inh	AHR activator	GAA850 FXN act	HSF-1 act
Cc1ccc2oc(=O)n(CCCOc3ccccc3)c2c1	34	-8	4	59*
COc1ccc(NC(=O)CSc2nc3c([nH]c4ccccc43)c(=O)n2C)cc1	-1	20	-1	4
CC(C)Nc1nnc(SCC(=O)N2CCN(C(=O)c3ccco3)CC2)s1	.	1	1	.
CC(C)n1cnc2c(N(C)c3cccc(Cl)c3)nc(N(CCO)CCO)nc21	-32	27	3	-45
CN(CCOc1ccccc1)C(=O)c1ccc(F)c(S(=O)(=O)N2CCOCC2)c1	-3	-1	-1	-12
O=[N+]([O-])c1ccc(-c2csc(Nc3ccccc3)[n+]2Cc2ccccc2)cc1	31	6	2	84*
Cc1ccc(S(=O)(=O)Nc2ccc3c(c2)CC(=O)N([C@H](C)CO)C[C@@H](C)[C@H](CN(C)S(=O)(=O)c2ccccc2)O3)cc1	.	5	0	.
O=C(COC(=O)c1ccccc1[N+](=O)[O-])c1ccc2c(c1)OCO2	-66*	-3	-8	-70
N=c1c2c(ncn1Cc1ccco1)Oc1ccc3ccccc3c1C2c1ccccc1 (centres undefined)	-13	8	-3	-18
COc1cc(CCC(=O)Nc2ccc(S(=O)(=O)N3CCCC3)cc2)cc(OC)c1OC	.	0	0	.
COc1ccc(C(=O)OCC(=O)Nc2ccc(F)c(F)c2)cc1OC	4	0	-1	10
O=C(Nc1ccc(Cl)cc1)C1C2CCCCC21 (centres undefined)	36	9	3	79*
Cc1cc(=O)[nH]c2c1c(=O)[nH]n2C1CC(C)N(C)CC1C (centres undefined)	-57*	1	1	-67
CCn1c(COc2ccc(C)cc2)nc2ccccc21	47	-3	5	81*
COc1cc(OC)c2c(c1)O/C(=C\c1ccccc1)C2=O	23	15	5	39
Cc1cc(-c2ccc(F)cc2)nc2cc(C(N)=O)nn12	-4	13	-1	9
CCOC(=O)c1c(C)[nH]c(C(=O)N/N=C/c2cccc(OC)c2)c1C	-28	22	-2	-42
CCc1nn2cc(C(=O)c3ccccc3O)cnc2c1-c1ccc(F)cc1	7	10	3	42
O=c1ccc2[n+]([O-])c3ccc(O)cc3oc-2c1	3	.	1	-5
Cc1cccc(N2C(=O)N3[C@H](c4ccc(F)cc4)[C@@H]4C(=O)N(C5CCCCC5)C(=O)[C@@H]4[C@]3(Cc3ccc(Cl)cc3)C2=O)c1	0	0	5	6
O=c1c2ccccc2nnn1CSc1ncnc2ccccc12	78	10	0	112*
O=C(NC1CC2CCCC(C1)N2C(=O)Nc1ccccc1)c1ccncc1 (centres undefined)	-7	20	-1	6
O=[N+]([O-])c1ccc(/C=C2\CCC(C3=CCCC3)=C2N2CCOCC2)cc1	39	-3	4	61*
O=S(=O)(Nc1ccccc1O)c1ccc(-c2ccccc2)cc1	59	5	4	65*
Cc1ccnc(Sc2ccc([N+](=O)[O-])cc2[N+](=O)[O-])n1	97	0	-4	131*
SMILES	HSF1 inh	AHR activator	GAA850 FXN act	HSF-1 act
CCOc1ncccc1C(=O)Nc1cccc(-c2nc3cccnc3s2)c1	5	50*	3	12
COc1ccc2c(c1)c1nnc(SCC(=O)N3C(C)CCCC3C)nc1n2C (centres undefined)	-1	50*	1	1
Cc1c(-n2cc(C(=O)c3ccccc3O)cc(C#N)c2=O)c(=O)n(-c2ccccc2)n1C	72	1	-2	109*
Cc1cc(OC(C)C(=O)NCC2CCCO2)cc(C)c1Cl (centres undefined)	-5	2	3	1
COc1ccccc1CNC(=O)C(C)NS(=O)(=O)c1ccc(Br)cc1 (centres undefined)	-73*	3	0	-80
O=C(Nc1cccc(-c2nc3cccnc3s2)c1)c1ccco1	8	41	3	5
Cn1c(O)c(C=Nc2ccc(Br)cc2)sc1=O	24	63*	4	58*
O=C(c1ccc2c(Cl)c3c(nc2c1)CCCC3)N1CCN(c2ccc(F)cc2)CC1	56	3	-3	72*
O=C(Nc1ccc(N2CCN(c3ccc(C(F)(F)F)cn3)CC2)nc1)c1cccs1	11	15	1	45
COc1ccc(S(=O)(=O)N2CCCC2)cc1OC	0	-3	1	9
COc1ccc(O)c(-c2nc(N)nc(N)n2)c1	.	29	4	.
O=C(NCc1ccco1)c1cc(-c2ccc3c(c2)OCO3)on1	23	25	5	71*
O=C1N(c2ccccc2)C[C@@H]2C[C@@H](c3cccs3)N3CCC[C@@]123	.	3	-3	.
Cc1ccc(C(=O)c2sc3nsc(C)c3c2N)cc1	33	64*	4	61*
Cc1ccn2c(C(=O)N/N=C/c3ccc(Cl)cc3)c(C)nc2c1	27	.	-1	15
CCOC(=O)C1CCN(C(=O)c2ccc3c(Cl)c4c(nc3c2)CCCC4)CC1	261	7	1	316*
Cc1ccc(Cn2c(C(C)Nc3nc(-c4ccc(F)cc4)cs3)nc3cc(Cl)c(Cl)cc32)cc1 (centres undefined)	-6	59*	3	-10
Cc1ccc(C2=NN3C(C2)c2ccccc2OC32C(=O)Nc3ccccc32)cc1 (centres undefined)	17	47*	1	26
O=C(CN1CCCCCC1)NCCc1ccc(F)cc1	.	1	6	.
COc1cc2c(cc1NC(=O)CSc1nc3ccc(C)cc3[nH]1)oc1ccccc12	48	57*	.	74*
NC(=O)c1nn(-c2cccc(Cl)c2)c(=O)cc1O	3	-2	3	4
CCc1ccc(NC(=S)N(CCCN2CCN(C)CC2)Cc2cccs2)cc1	-1	0	2	-5
Cc1ccc(C(=O)Nc2nnc(CC(=O)N/N=C/c3ccncc3)s2)cc1	11	11	3	-4
CCOC(=O)CSc1nnnn1-c1cc(OC)c(Cl)cc1OC	3	2	-1	-2
Cc1nc(-c2ccccc2)sc1-c1n[nH]c(=S)n1C	-25	93*	3	-37
SMILES	HSF1 inh	AHR activator	GAA850 FXN act	HSF-1 act
Cc1ccc(/C=N/Nc2nnc(Cl)c3ccccc23)cc1	34	61*	6	65*
Cn1cccc1C(=O)C(=O)Nc1ccc(F)c(F)c1	23	-6	4	63*
CCCC(=O)N(C1CC(C)C(C#N)(C#N)C1(C#N)C#N)N(C)C (centres undefined)	?	-3	5	-53
Cc1cc(C)c(-c2csc(NC(=O)C3=COCCO3)n2)c(C)c1	-4	8	-1	-6
Cc1cccc(C)c1NC(=O)c1c[nH]c2ccccc12	14	55*	1	38
CCN(CC)c1nc(N)c(C#N)c(CC#N)c1C#N	5	18	5	11
COc1ccc(C(=O)Nc2ccc3c(c2)nc(CN2CCCC2)n3C)cc1	-86*	4	0	-88
COc1ccc2[nH]c(C)c(CCNc3ccc(C(F)(F)F)cc3[N+](=O)[O-])c2c1	16	37	5	61*
Cc1ccc(/C=C2\C(=O)Nc3ccccc32)o1	2	22	2	8
